tim23-1 inh = growth inhibitors of tim23-1 mutant yeast, primary screen, luminescence, uHTS; S. cerevisiae tim23-1 growth, BacTiter-Glo luminescence, 24 h; inhibition, % at 20 µM; actives 1.3% (n = 330,000); AID 463212, 2010;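 active = growth inhibition of the mutant yeast at or above 50%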;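 also: temperature-sensitive mutant grown at 25 °C; plate controls were DMSO-treated mutant yeast for no effect and medium wells lacking yeast for full effect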
NALP1 inh = NALP1 inflammasome inhibitors in reconstituted yeast, colorimetric, S. cerevisiae, triplicate retest. S. cerevisiae NALP1/ASC/caspase-1 growth, X-gal OD620, 72 h. inhibition, % at 10 µM. actives 0.61% (n = 280,000). AID 2071, 2009; in the data active = inhibition mostly above about 24%, no sharp cut-off; inactive = mostly below about 32%
PfHsp90 yeast 2 = growth inhibition of PfHsp90-expressing yeast, primary screen, antimalarial PfHsp90 inhibitor project, S. cerevisiae, BacTiter-Glo luminescence, single point, set 2. BacTiter-Glo ATP, 48 h; yeast lacking PDR1 and PDR3 efflux regulators. inhibition, % at 9.4 µM. actives 0.32% (n = 310,000). AID 504621, 2011;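 active = every replicate shows inhibition above about 80%, whatever the replicate mean, limit read from the data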;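 also: 0% = DMSO neutral controls and 100% = 20 µM radicicol positive controls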
NLRP3 yeast inh = NALP3 inflammasome inhibitors in reconstituted yeast, primary screen, luminescence, uHTS | inhibition, % at 10 µM | actives 0.39% (n = 330,000) | Yeast reconstituted NLRP3/ASC/caspase-1, beta-gal luminescence, 24 h;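 active = inhibition of 50% or more; inactive = inhibition below 50%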;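 also: plate controls were induced DMSO wells for no effect and uninduced yeast grown without galactose for full effect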
tim10-1 inh = growth inhibitors of tim10-1 mutant yeast, primary screen, luminescence, uHTS; inhibition, % at 20 µM; actives 2.2% (n = 330,000); S. cerevisiae tim10-1 ts strain growth, BacTiter-Glo, 24 h;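 active = inhibition of at least 40%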;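 also: mutant grown at 25 °C; 0% = DMSO wells with yeast and 100% = wells holding no yeast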
TIM10 inh = growth inhibitors of isogenic TIM10 control yeast, primary screen, counter-screen for tim10-1 yeast inhibitor project, luminescence, uHTS | inhibition, % at 10 µM | actives 1.4% (n = 330,000) | S. cerevisiae TIM10 strain growth, BacTiter-Glo luminescence, 24 h;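 active = inhibition of 40% or more at the single tested concentration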;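 also: wild-type TIM10 isogenic control strain grown at permissive 25 °C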
tim23-1 conf = tim23-1 mutant yeast growth inhibitors, confirmation, luminescence, single concentration | shares compounds with tim23-1 inh | S. cerevisiae tim23-1 growth, BacTiter-Glo luminescence, 24 h | inhibition, % at 20 µM | actives 83% (n = 4,400) | AID 463218, 2010;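 active = inhibition above about 39% in either of two replicate wells at 20 µM, limit read from the data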;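 also: temperature-sensitive tim23-1 mutant grown at 25 °C; 0% = DMSO wells with yeast and 100% = medium wells without yeast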
* hit, by the source's call; nt = no result shown; ! = repeats disagree. Compounds with a hit are over-represented: about 4.2% of the library has one in this group of screens.

SMILES	tim23-1 inh	NALP1 inh	PfHsp90 yeast 2	NLRP3 yeast inh	tim10-1 inh	TIM10 inh	tim23-1 conf
COc1ccccc1-c1c(C)nn2c(N3CCOCC3)cc(C)nc12	14	17	7	-1	27	20	nt
C/C(=N/NS(=O)(=O)c1ccc(CC(C)C)cc1)c1ccncc1	0	16	-10	22	-15	2	nt
O=C(On1c(-c2ccccc2)nc2ccccc2c1=O)c1ccco1	75*	3	2	35	15	33	57*
COc1ccc(C2C(C(=O)c3ccc(C)o3)=C(O)C(=O)N2c2cc(C)on2)cc1OC (stereo not given)	11	-3	-4	8	-2	3	nt
Oc1c(Cl)cc(Cl)cc1/C=N/Nc1ncc(Br)cn1	-4	3	-7	13	12	-1	nt
CS/C(=N\S(=O)(=O)c1ccc(Cl)cc1)c1ccccc1	57*	20	5	6	23	36	36
Cc1ccc(-c2nn(-c3ccccc3)cc2NC(=O)CCl)cc1	65*	14	-41	22	36	29	44*
CCOC(=O)C1CCN(C(=O)c2cc3c(OC)c(OC)c(OC)cc3[nH]2)CC1	8	10	29	-7	-3	-15	nt
COCCn1nnnc1CN1CCC(C)CC1	-2	-11	13	-3	1	-3	nt
CCn1cnc2cc(NCc3ccc(Br)cc3)ccc21	53*	10	nt	43	19	20	66*
O=C(c1ccccc1NS(=O)(=O)c1ccc([N+](=O)[O-])cc1[N+](=O)[O-])N1O[C@@H]2C=C[C@H]1C2	53*	nt	-18	nt	28	4	38
CCOC(=O)c1sc2ncn(CC(=O)Nc3cc(C)on3)c(=O)c2c1C	12	nt	nt	-5	1	9	nt
COC(=O)c1sccc1NC(=S)NCc1ccc(Cl)cc1	62*	nt	19	4	27	39	53*
CCS(=O)CC(=O)Nc1c(-c2ccccc2)oc2ccccc2c1=O (stereo not given)	7	nt	nt	3	-4	-4	nt
Cc1ccc(OCc2n[nH]c(=S)n2-c2ccc(Cl)cc2)cc1	42	5	4	14	16	22	nt
O=C(CSc1cccc[n+]1[O-])Nc1ccccc1Oc1ccccc1	69*	-3	-22	-19	37	32	76*
CC(C)c1ccc(/C=C/C(=O)NC(=S)NN2CCOCC2)cc1	54*	11	5	10	29	27	36
CC(=O)C1CCC2C3CCC4CC(=O)CCC4(C)C3C=CC12C (stereo not given)	nt	nt	2	nt	nt	nt	nt
COc1ccc(NC(=S)N2CCC(c3ccccc3)C2)cc1 (stereo not given)	28	-19	8	3	36	8	nt
N/C(CC(=O)Nc1ccc(F)cc1F)=N\OC(=O)c1cccs1	61*	2	19	-1	34	30	40*
c1ccc(-c2cn3c4c(sc3n2)CCCC4)cc1	55*	nt	13	35	24	34	60*
CCOc1cc2c3c(c1)C(C)=CC(C)(C)N3C(=O)C2=O	56*	7	40	29	11	14	56*
CCCN1C/C(=C/c2ccc3c(c2)OCO3)C(=O)/C(=C/c2ccc3c(c2)OCO3)C1	44	35	14	18	36	34	nt
CC(C)(C)C(=O)Nc1cc(C(F)(F)F)ccc1N1CCOCC1	3	11	-26	0	10	4	nt
CN(C)S(=O)(=O)c1ccc(Cl)c(C(=O)Nc2ccc(S(=O)(=O)N3CCOCC3)cc2)c1	0	9	5	-28	8	-7	nt
SMILES	tim23-1 inh	NALP1 inh	PfHsp90 yeast 2	NLRP3 yeast inh	tim10-1 inh	TIM10 inh	tim23-1 conf
C=C1SC(Nc2c(C)cccc2C)=NC12CCCCC2	50*	49	8	11	26	30	44*
CCOc1cc(/C=N/NC(=O)C(C)Sc2ccccc2)ccc1O (stereo not given)	8	-7	-7	1	6	12	nt
Cc1cc(NC2CCCC2)n2nc(C)c(-c3ccccc3)c2n1	51*	16	11	-3	28	35	43*
COc1ccc(/C=C/c2cc(C(F)(F)F)on2)cc1	13	11	-3	17	-2	1	nt
Cc1ccc(C(=O)Nc2ccc(S(=O)(=O)N3CCc4ccccc4C3)cc2)o1	14	4	-30	13	18	12	nt
COc1ccc(Cl)cc1NC(=O)C(OC)c1ccccc1 (stereo not given)	15	12	-21	16	-10	8	nt
CCCCOC(=O)c1ccc(O)cc1	4	27	-10	12	6	-5	nt
CN(C)S(=O)(=O)c1cccc(NC(=S)Nc2ccc(Cl)cc2Cl)c1	15	-20	5	-14	23	16	nt
Clc1ccc(-c2[nH]ncc2N=Nc2ccccc2)cc1	68*	-10	-11	28	30	38	-2
CC12CCC(C(=O)N(CC(=O)O)C1=O)C2(C)C (stereo not given)	-1	4	0	12	-11	8	nt
O=C(NC(=S)Nc1ccccc1N1CCCC1)c1ccco1	41	2	-15	-49	35	35	nt
O=C(NC(=S)Nc1ccc2c(c1)OCCO2)c1ccccc1	54*	6	nt	47	23	33	44*
N#C/C(=C\c1cccnc1)c1ccc([N+](=O)[O-])cc1	55*	29	15	37	34	28	36
O=C(CCSc1ccc(Cl)cc1)NC12CC3CC(CC(C3)C1)C2	52*	-19	-5	-11	38	40	46*
Cn1c2ccccc2c(=O)c2c(=O)n(C3CCCCC3)c(-c3ccco3)nc21	51*	42	14	48	28	-7	49*
Cc1ccc(C(C)NC(=S)NC2CCCCC2)cc1C (stereo not given)	55*	10	14	31	33	32	22

Screens from PubChem.
